Rab9 prom act = qHTS Assay for Rab9 Promoter Activators; Huh7 Rab9 promoter-luciferase reporter, luminescence, 24 h; Potency, µM (top dose mostly 9.22 µM), without a hit: at the highest dose activation, negative = inhibition, most hits filed as activators; 2.8% of 320,000 active; also: % of control where 0% means no effect; nearly all actives have a fitted effect of over 60% in size
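Cells were plated at 1500 per well in reduced-serum medium with 10% FBS and left 2 h. Compound in DMSO was then added for 24 h at 37 °C. Reporter signal was read by luminescence after 10 min with luciferase detection reagent.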
NPC1 prom act = qHTS Assay for NPC1 Promoter Activators | Potency, µM (series often up to 9.22 µM), inactives show top-dose activation, actives largely listed as activators | AID 485313, 2010 | Huh7 NPC1 promoter luciferase reporter, 24 h | 2.4% of 320,000 active; also: % of control where 0% means no effect; nearly all actives have a fitted effect of over 60% in size
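Readout is luciferase luminescence, reflecting NPC1 promoter activation in stably transfected Huh7 cells after 24 h compound exposure at 37 °C in reduced-serum medium with 10% FBS.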
FLuc modulator = qHTS profiling assay for firefly luciferase inhibitor/activator using purifed enzyme and Km concentrations of substrates (counterscreen for miR-21 project); Potency, µM (titrated, usually from 57.5 µM), for the others: at the top dose activity change, negative = inhibition, usual class: inhibitors; Luciferin 4-monooxygenase (Photinus pyralis), P08659; purified FLuc, Km substrates, luminescence inhibition; 6.9% of 360,000 active;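 also: plate controls were vehicle for no effect and reference inhibitor for full effect; nearly all actives have a fitted effect of over 55% in size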
Target sequence (P08659 whole entry, looked up): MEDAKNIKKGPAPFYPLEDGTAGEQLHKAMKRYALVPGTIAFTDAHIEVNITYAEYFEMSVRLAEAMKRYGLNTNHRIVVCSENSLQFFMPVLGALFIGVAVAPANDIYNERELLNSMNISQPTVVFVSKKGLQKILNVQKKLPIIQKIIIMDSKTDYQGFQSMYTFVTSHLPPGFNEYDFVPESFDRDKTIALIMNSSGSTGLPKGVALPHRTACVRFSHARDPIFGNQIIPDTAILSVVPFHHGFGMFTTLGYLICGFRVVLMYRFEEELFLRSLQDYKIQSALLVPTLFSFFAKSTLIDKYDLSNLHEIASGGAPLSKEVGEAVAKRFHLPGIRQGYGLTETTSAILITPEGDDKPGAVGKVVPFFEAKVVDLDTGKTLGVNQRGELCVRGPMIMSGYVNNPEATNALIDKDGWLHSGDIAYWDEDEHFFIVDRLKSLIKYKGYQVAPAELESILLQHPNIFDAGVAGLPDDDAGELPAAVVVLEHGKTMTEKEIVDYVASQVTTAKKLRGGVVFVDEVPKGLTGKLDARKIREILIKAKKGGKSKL
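Purified P. pyralis luciferase (10nM final) with 10uM D-luciferin and 10uM ATP (Km levels) in 50mM Tris acetate pH 7.5, 10mM Mg acetate, 0.01% Tween-20, 0.05% BSA; qHTS 6-point titration, ~60 µM downward; luminescence read.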
ELG1 genotoxic = qHTS screen for small molecules that induce genotoxicity in human embryonic kidney (HEK293T) cells expressing luciferase-tagged ELG1. HEK293T ELG1-luciferase reporter, luminescence, 16 h. Potency, µM (series often up to 46 µM), for the others: at the highest dose activity change, positive = activation, usual class: activators. 1.3% of 330,000 active. AID 504466, 2011; also: % of control where 0% means no effect; nearly all actives have a fitted effect of over 60% in size
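HEK293T cells expressing luciferase-tagged ELG1 were treated with compound or DMSO for 16 hr at 37°C. Luciferase activity was then read after 30 min with ONE-Glo at room temperature; rising signal flags genetic stress.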
KinaseGlo FLuc = Counterscreen for Luciferase (Kinase-Glo TM) Inhibition; Luciferin 4-monooxygenase (Photuris pensylvanica), Q27757; Kinase-Glo luciferase, ATP luminescence, 8 min; Potency, µM (titrated, usually from 38.3 µM), without a hit: top-dose activity change, negative = inhibition, actives largely listed as inhibitors; 0.28% of 200,000 active; AID 1379, 2008; also: % is scaled to controls: 0 for no effect and ±100 for the full control effect; nearly all actives have a fitted effect of over 60% in size
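Compound is pinned into ATP-containing buffer (10 uM ATP, imidazole pH 7.2, 7 mM MgCl2). Kinase-Glo luciferase reagent is then added. Light output is recorded following an 8-min room-temperature incubation.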
SMN2 splice enh = qHTS Assay for Enhancers of SMN2 Splice Variant Expression. AID 1458, 2008. Potency, µM (titrated, usually from 46.1 µM), for the others: at the top dose activity change, positive = activation, most hits filed as activators. 2.8% of 210,000 active. HEK293 SMN2-luciferase splicing reporter, luminescence, 30-36 h; also: % of control where 0% means no effect; nearly all actives have a fitted effect of over 55% in size
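HEK293 cells carry an SMN2 minigene-luciferase reporter in which exon 7 inclusion puts luciferase in frame. Cells were seeded at 2000 cells/well, attached for 10-12 hours, then exposed to compounds for 30-36 hours at 37C before ONE-Glo luminescence.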
The depositor's hits bear a star; ? = inconclusive; nt = no result given; [ ] = another dose, or the depositor's remark. Shown are actives, neighbours in structure and some others; about 7.4% of the full set was active somewhere. Calls follow the shape of the dose curve; as a rule, active = well fitted curve in the direction sought with a large enough effect; inconclusive = small, poorly fitted or top-dose-only effect, or another doubt; inactive = no such curve, though single readings can be large; an effect the other way counts as inactive or inconclusive. Potency is read from the fitted curve at half-maximal effect.

SMILES | Rab9 prom act | NPC1 prom act | FLuc modulator | ELG1 genotoxic | KinaseGlo FLuc | SMN2 splice enh
CCCn1cnc2cc(NC(=O)c3cccs3)ccc21 | 2.8µM* | ? | 11µM* | 12% | -12% | 16µM*
COc1ccccc1NC(=O)CN1C(=O)NC2(CCCc3ccccc32)C1=O (stereo not drawn) | 0% | -3% | -2% | 2% | nt | nt
O=C(NCC1CCCO1)c1cccc(C(=O)NCC2CCCO2)c1 (stereo not drawn) | 0% | -8% | -2% | 0% | nt | nt
CS(=O)(=O)Nc1ccc(C2=NN(S(C)(=O)=O)C(c3ccc4c(c3)OCO4)C2)cc1 (stereo not drawn) | 2.5µM* | 3.2µM* | 9.5µM* | ? | 14% | 11µM*
CN(C)C(=O)CCSc1nnc(-c2ccco2)o1 | 22% | 7% | -5% | 7% | -2% | 20%
CCN1CCN(c2cc(C)c3cc(NC(=O)CCC(=O)N4CCN(c5ccccc5OC)CC4)ccc3n2)CC1 | 5% | 14% | 15µM* | 2% | nt | nt
COC(=O)c1ccc2nc(C)cc(Nc3cccc(Cl)c3C)c2c1 | nt | nt | -8% | nt | nt | 0%
CCCc1cc(=O)n2nc(N3CCC(C(=O)Nc4cccc(C(C)=O)c4)CC3)sc2n1 | -3% | -2% | -2% | 7% | nt | nt
CCOc1ccc(-c2cccc(NS(=O)(=O)c3ccc(Cl)s3)c2)nn1 | nt | nt | 15µM* | nt | nt | nt
COc1ccccc1OCC(=O)Nc1ncc(C)s1 | 1.8µM* | 1.6µM* | 2.4µM* | ? | nt | nt
CCOc1ccc(NC(=O)C2CCCN(S(=O)(=O)c3cccc4nonc34)C2)cc1 (stereo not drawn) | nt | nt | -5% | nt | nt | -3%
CC(=O)NCCC(=O)Nc1nc(-c2c[nH]c3ccccc23)cs1 | 13% | -1% | ? | 4% | nt | nt
O=C(CCN1C(=O)c2ccccc2C1=O)Nc1ccc(-c2cn3ccsc3n2)cc1 | 2.2µM* | ? | 2.7µM* | ? | 1% | ?
O=c1c2ccccc2cnn1Cc1n[nH]c(=S)n1-c1ccc(Cl)cc1 | 1% | 0% | -1% | 2% | 3% | -1%
COc1ccc(/C=C/C(=O)Nc2ccc(-c3nnc4n3CCCCC4)cc2)c(OC)c1 | 1% | 4% | 27µM* | -7% | -1% | -12%
CCN(CC)S(=O)(=O)c1cccc(C(=O)N/N=C/c2ccccn2)c1 | 1% | -4% | ? | 0% | -1% | 3%
Cc1ccc(Nc2nc(N)c([N+](=O)[O-])c(NCc3ccco3)n2)cc1C | 26% | ? | 24µM* | 9% | -3% | ?
Cn1c2c(c(=O)n(C)c1=O)C(C(F)(F)F)(C(F)(F)F)N=C(CCC1CCCCC1)N2 | -5% | -2% | -2% | -17% | 0% | -22%
Cc1ccc(C2=C/C(=C/c3cccs3)C(=O)O2)cc1 | 0% | 2% | 0.38µM* | 4% | -12% | -16%[1.84 µM]
CCc1ccc2nc(N)sc2c1 | 3.5µM* | 2.2µM* | 11µM* | ? | -5% | 20µM*
COc1cc(SC)ccc1C(=O)Nc1ccon1 | 2.8µM* | ? | 13µM* | ? | -3% | ?
Cn1c(=O)oc2cc(S(=O)(=O)Nc3ccc(F)cc3)ccc21 | -3% | -2% | -1% | -1% | nt | nt
COc1cc(SC)ccc1C(=O)Nc1ccccc1C#N | 3% | -1% | ? | 9.2µM* | 2% | 13µM*
CSc1ccc(-c2nnn(Cc3ccccn3)n2)cc1 | 2.5µM* | 4µM* | 12µM* | ? | -1% | ?
O=C(COC(=O)C1CC(=O)N(Cc2ccccc2)C1)c1ccc(F)cc1 (stereo not drawn) | -3% | -27% | -1% | 8% | 1% | 12%
